Records with an inconclusive call do not appear. Active and inactive are the calls of the source. How the source made its calls: active means hit-call score of the fitted dose curve at least 0.9, where 1 is the maximum; inconclusive means response in the unintended direction; inactive means score below 0.9.
Test: ACEA_AR_agonist_AUC_viability: ACEA Biosciences xCELLigence Real-Time Cell Analysis on Androgen Receptor Agonism for Viability (AID 2283775);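 on AC50: viability read 80 hours after compound addition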
How it was run: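 22Rv1 cells; impedance growth kinetics; 8-pt 1:4 dilutions from 100 uM top final, ≤0.5% DMSO; n = 2; 80 h read; AUC viability, loss-of-signal vs DMSO.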

| Structure (SMILES) | outcome | AC50 |
| --- | --- | --- |
| CO/N=C(/C(=O)OC)c1ccccc1COc1ccccc1C | inactive | – |
| CCNc1nc(Cl)nc(NC(C)(C)C)n1 | inactive | – |
| CCC1(c2ccccc2)C(=O)N=C(O)NC1=O (stereo not given) | inactive | – |
| CCCCC(CC)COP(=O)(Oc1ccccc1)Oc1ccccc1 (stereo not given) | inactive | – |
| CCCCN(CC)C(=O)SCCC | inactive | – |
| c1cc2c3c(cccc3c1)CC2 | inactive | – |
| [N-]=[N+]=[N-] | inactive | – |
| O=C(CBr)OCc1ccccc1 | inactive | – |
| CCC(C)(C)c1ccc(O)cc1 | – | 67 µM (active) |
| CC1(C)CN=C(NN=C(/C=C/c2ccc(C(F)(F)F)cc2)/C=C/c2ccc(C(F)(F)F)cc2)NC1 | – | 12.6 µM (active) |
| O=C(O)C1C(C(=O)O)C2(Cl)C(Cl)=C(Cl)C1(Cl)C2(Cl)Cl (stereo not given) | inactive | – |
| CC(C)(C)N(NC(=O)c1ccc(Cl)cc1)C(=O)c1ccccc1 | inactive | – |

Test: ACEA_AR_antagonist_AUC_viability: ACEA Biosciences xCELLigence Real-Time Cell Analysis on Androgen Receptor Antagonism for Viability (AID 2283776);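 further: 22Rv1 human prostate cancer cells growing on impedance electrode plates; area under impedance growth curve at 80 h after dosing as viability; hits lower the growth signal relative to DMSO meaning cytotoxicity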
How it was run: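 Real-time electrical impedance tracks 22Rv1 proliferation after continuous compound exposure (top 100 uM final, 1:4 steps, 8 concentrations). The 80 h area-under-curve serves as the cytotoxicity readout relative to DMSO.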

| Structure (SMILES) | outcome | AC50 |
| --- | --- | --- |
| Cc1ccc(N)cc1N | inactive | – |
| Nc1ccc2ccccc2c1 | inactive | – |
| CO/N=C(/C(=O)OC)c1ccccc1COc1ccccc1C | inactive | – |
| CCNc1nc(Cl)nc(NC(C)(C)C)n1 | inactive | – |
| CCN(CC)c1ccccc1 | inactive | – |
| CCC1(c2ccccc2)C(=O)N=C(O)NC1=O (stereo not given) | inactive | – |
| CCOC(=O)c1ccccc1C(=O)OCC | inactive | – |
| CCCCC(CC)COC(=O)c1c(Br)c(Br)c(Br)c(Br)c1C(=O)OCC(CC)CCCC (stereo not given) | inactive | – |
| CCCCC(CC)COP(=O)(Oc1ccccc1)Oc1ccccc1 (stereo not given) | – | 16.6 µM (active) |
| CCCCN(CC)C(=O)SCCC | inactive | – |
| O=S1(=O)OCC2C(CO1)C1(Cl)C(Cl)=C(Cl)C2(Cl)C1(Cl)Cl (stereo not given) | inactive | – |
| COC(N)=O | inactive | – |
| CC(Cl)(Cl)C(=O)O | inactive | – |
| c1cc2c3c(cccc3c1)CC2 | inactive | – |
| [N-]=[N+]=[N-] | – | 50 µM (active) |
| FC(F)(F)c1ccc(Cl)cc1 | inactive | – |
| CN(C)C(=O)Cl | inactive | – |
| CCC(C)(C)c1ccc(O)cc1 | – | 71.7 µM (active) |
| CC1(C)CN=C(NN=C(/C=C/c2ccc(C(F)(F)F)cc2)/C=C/c2ccc(C(F)(F)F)cc2)NC1 | – | 11.1 µM (active) |
| COCCOCCO | inactive | – |
| O=C(O)C1C(C(=O)O)C2(Cl)C(Cl)=C(Cl)C1(Cl)C2(Cl)Cl (stereo not given) | inactive | – |
| CC(C)(C)N(NC(=O)c1ccc(Cl)cc1)C(=O)c1ccccc1 | inactive | – |
| c1nc[nH]n1 | inactive | – |
